Reference: PubChem BioAssay (NCI)
This is part of a sample that, as a whole, favours compounds with a hit. Of some 79,000 tested, about 15% had one in any assay. The source made the active and inactive calls. Cut-off read from the data, not from the text of the source: active = growth inhibition above about 70%; inactive = the rest.

What was measured:
[1] = NCI Yeast Anticancer Drug Screen. Data for the rad52 strain (AID 147);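 note: 0% = growth of vehicle-treated control cultures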; conditions: S. cerevisiae rad52 mutant growth inhibition, active compounds read high
How it was run: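 Yeast strain carrying a DNA damage repair alteration was exposed to test compounds. Growth inhibition was measured relative to vehicle-treated controls.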

[2] = NCI Yeast Anticancer Drug Screen. Data for the wt1 strain (AID 149);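 note: 0% = growth of vehicle-treated wt1 cultures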; conditions: S. cerevisiae wt1 strain (SPY 50644) growth inhibition, active compounds read high
How it was run: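 wt1 yeast, compound-treated; % growth inhibition vs vehicle control.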

[3] = NCI Yeast Anticancer Drug Screen. Data for the rad50EPP+ strain (AID 151);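 note: 0% = growth of vehicle-treated control cultures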; conditions: S. cerevisiae rad50 mutant strain, active compounds read high
How it was run: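 Yeast strain carrying rad50 alteration (rad50EPP+) exposed to compounds; growth inhibition measured relative to vehicle-treated controls.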

[4] = NCI Yeast Anticancer Drug Screen. Data for the mgt1 strain (AID 153); conditions: S. cerevisiae mgt1 mutant growth inhibition, active compounds read high
How it was run: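 Yeast mgt1 strain (DNA repair/cell-cycle alteration panel) exposed to compounds; growth inhibition measured relative to vehicle-treated controls.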

[5] = NCI Yeast Anticancer Drug Screen. Data for the rad50 strain (AID 155);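 note: 0% = growth of vehicle-only cultures of the same strain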; conditions: S. cerevisiae rad50 strain growth inhibition, active compounds read high
How it was run: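 Genetically altered yeast (DNA repair pathway); compound treatment; growth inhibition vs vehicle ctrl.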

[6] = NCI Yeast Anticancer Drug Screen. Data for the mec2-1 strain (AID 157); conditions: S. cerevisiae mec2-1 strain, active compounds read high
How it was run: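 mec2-1 yeast strain, carrying an alteration in DNA damage repair or cell cycle control, was exposed to compounds; growth inhibition was measured relative to vehicle-treated controls.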

[7] = NCI Yeast Anticancer Drug Screen. Data for the rad14 strain (AID 159);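 note: 0% = growth of vehicle-treated control cultures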; conditions: S. cerevisiae rad14 strain growth inhibition, active compounds read high
How it was run: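 Test compounds were applied to a repair-deficient yeast strain. Its growth was then compared with that of cultures given vehicle alone, and inhibition was expressed relative to those controls.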

[8] = NCI Yeast Anticancer Drug Screen. Data for the sgs1 mgt1 strain (AID 161);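 note: 0% = growth of cultures given vehicle only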; conditions: S. cerevisiae sgs1 mgt1 strain, active compounds read high
How it was run: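 Percent growth inhibition was derived by comparing compound-exposed mutant yeast with vehicle-exposed cultures. The strain carries alterations in DNA damage repair.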

[9] = NCI Yeast Anticancer Drug Screen. Data for the CLN2oe strain (AID 163);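 note: 0% = growth of vehicle-only control cultures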; conditions: S. cerevisiae CLN2oe strain, active compounds read high
How it was run: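 Yeast cells carrying a defined cell-cycle control alteration were exposed to test compounds. Growth inhibition was scored against vehicle-treated control cultures.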

[10] = NCI Yeast Anticancer Drug Screen. Data for the cln2 rad14 strain (AID 165);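 note: 0% = growth equal to vehicle treated cultures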; conditions: S. cerevisiae cln2 rad14 strain, active compounds read high
How it was run: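 Yeast carrying cln2 and rad14 alterations (cell cycle control and DNA damage repair) were exposed to compounds. Growth inhibition was measured against vehicle-treated controls.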

[11] = NCI Yeast Anticancer Drug Screen. Data for the bub3 strain (AID 167); conditions: S. cerevisiae bub3 mutant strain, active compounds read high
How it was run: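 Yeast carrying a defined mutation is treated with each compound, and growth is compared with that of vehicle-exposed cells to give inhibition.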

[12] = NCI Yeast Anticancer Drug Screen. Data for the wt2 strain (AID 169);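 note: 0% = growth of vehicle-treated yeast cultures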; conditions: S. cerevisiae wt2 strain growth inhibition, active compounds read high
How it was run: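 Yeast cells were exposed to test compounds, and growth inhibition was measured relative to vehicle-treated controls.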

[13] = NCI Yeast Anticancer Drug Screen. Data for the mlh1 strain (AID 171);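 note: 0% = growth of vehicle-treated control cultures of the same strain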; conditions: S. cerevisiae mlh1 strain growth inhibition, active compounds read high
How it was run: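 Yeast carrying a defined genetic alteration in DNA damage repair or cell cycle control were exposed to test compounds. Growth inhibition was measured relative to vehicle-treated controls.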

[14] = NCI Yeast Anticancer Drug Screen. Data for the sgs1 strain (AID 173);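 note: 0% = growth of vehicle-only control cultures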; conditions: S. cerevisiae sgs1 mutant, active compounds read high
How it was run: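 Yeast mutant strains carrying defined defects in DNA damage repair or cell cycle control were exposed to test compounds. Growth inhibition was scored against vehicle-treated controls.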

[15] = NCI Yeast Anticancer Drug Screen. Data for the mlh1 rad18 strain (AID 175); conditions: S. cerevisiae mlh1 rad18 strain growth inhibition, active compounds read high
How it was run: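 Growth inhibition of the yeast strain was measured after compound exposure and expressed relative to vehicle-treated controls. The strain carries defined defects in DNA damage repair.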

[16] = NCI Yeast Anticancer Drug Screen. Data for the rad18 strain (AID 177); conditions: S. cerevisiae rad18 mutant growth inhibition, active compounds read high
How it was run: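 Yeast carrying a defined DNA damage repair alteration were exposed to compounds. Growth inhibition was expressed relative to vehicle-treated controls.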

[17] = at 5.0 µM (retest, dose inferred, filed as 0.5)
[18] = at 50.0 µM (retest, dose inferred, filed as 5.0)

Measured: growth inhibition

O=C(NC(=S)Nc1ccccn1)c1ccccc1
active: [5]; [17] 97% | [5]; [18] 100% | [6]; [17] 100% | [6]; [18] 100% | [15]; [17] 100% | [15]; [18] 100%
inactive: [1]; at 1.2 µM -30% | [1]; at 3.7 µM -43% | [1]; at 11.0 µM -35% | [1]; at 33.0 µM -28% | [1]; at 100.0 µM -22% | [2]; at 1.2 µM -26% | [2]; at 3.7 µM -36% | [2]; at 11.0 µM -32% | [2]; at 33.0 µM -19% | [2]; at 100.0 µM -24% | [3]; at 1.2 µM -30% | [3]; at 3.7 µM -51% | [3]; at 11.0 µM -69% | [3]; at 33.0 µM -53% | [3]; at 100.0 µM 25% | [4]; at 1.2 µM -62% | [4]; at 3.7 µM -40% | [4]; at 11.0 µM -58% | [4]; at 33.0 µM -41% | [4]; at 100.0 µM -22% | [5]; at 1.2 µM -12% | [5]; at 3.7 µM -9% | [5]; at 11.0 µM -19% | [5]; at 33.0 µM -30% | [5]; at 50.0 µM 28.7% | [5]; at 100.0 µM -14% | [6]; at 1.2 µM -73% | [6]; at 3.7 µM -55% | [6]; at 11.0 µM -51% | [6]; at 33.0 µM -54% | [6]; at 50.0 µM 25.1% | [6]; at 100.0 µM -50% | [7]; at 1.2 µM -30% | [7]; at 3.7 µM -20% | [7]; at 11.0 µM -19% | [7]; at 33.0 µM -21% | [7]; at 100.0 µM -23% | [8]; [17] -21% | [8]; [18] 50% | [8]; at 50.0 µM 60.5% | [9]; at 1.2 µM -4% | [9]; at 3.7 µM -15% | [9]; at 11.0 µM -11% | [9]; at 33.0 µM -23% | [9]; at 100.0 µM -15% | [10]; [17] 36% | [10]; [18] 10% | [10]; at 50.0 µM -9.05% | [11]; at 1.2 µM -19% | [11]; at 3.7 µM -22% | [11]; [17] 13% | [11]; at 11.0 µM -13% | [11]; at 33.0 µM 5% | [11]; [18] 57% | [11]; at 50.0 µM 63% | [11]; at 100.0 µM 19% | [12]; at 1.2 µM -32% | [12]; at 3.7 µM -32% | [12]; at 11.0 µM -38% | [12]; at 33.0 µM -27% | [12]; at 100.0 µM -20% | [13]; at 1.2 µM -38% | [13]; at 3.7 µM -34% | [13]; at 11.0 µM -26% | [13]; at 33.0 µM -40% | [13]; at 100.0 µM -37% | [14]; at 1.2 µM -54% | [14]; at 3.7 µM -71% | [14]; at 11.0 µM -47% | [14]; at 33.0 µM -36% | [14]; at 100.0 µM -31% | [15]; at 50.0 µM 19.2% | [16]; at 1.2 µM -60% | [16]; at 3.7 µM -56% | [16]; at 11.0 µM -29% | [16]; at 33.0 µM -38% | [16]; at 100.0 µM -43%

Cc1cc(Cl)ccc1NC(=O)/C(Cl)=C1/Sc2ccccc2NC1=O
active: [5]; [18] 82% | [5]; at 50.0 µM 72% | [8]; [18] 91% | [11]; [18] 91% | [15]; [18] 80%
inactive: [1]; at 1.2 µM -3% | [1]; at 3.7 µM -3% | [1]; at 11.0 µM -2% | [1]; at 33.0 µM 0% | [1]; at 100.0 µM 27% | [2]; at 1.2 µM -1% | [2]; at 3.7 µM -3% | [2]; at 11.0 µM -4% | [2]; at 33.0 µM -41% | [2]; at 100.0 µM 3% | [3]; at 1.2 µM 1% | [3]; at 3.7 µM 4% | [3]; at 11.0 µM 7% | [3]; at 33.0 µM 8% | [3]; at 100.0 µM 2% | [4]; at 1.2 µM -2% | [4]; at 3.7 µM -1% | [4]; at 11.0 µM -3% | [4]; at 33.0 µM -5% | [4]; at 100.0 µM -2% | [5]; at 1.2 µM 2% | [5]; at 3.7 µM 24% | [5]; [17] 47% | [5]; at 11.0 µM 29% | [5]; at 33.0 µM 3% | [5]; at 100.0 µM 24% | [6]; at 1.2 µM -1% | [6]; at 3.7 µM -5% | [6]; [17] 24% | [6]; at 11.0 µM -6% | [6]; at 33.0 µM -5% | [6]; [18] 62% | [6]; at 50.0 µM 56.9% | [6]; at 100.0 µM 16% | [7]; at 1.2 µM 1% | [7]; at 3.7 µM 4% | [7]; at 11.0 µM 5% | [7]; at 33.0 µM 4% | [7]; at 100.0 µM 2% | [8]; [17] 36% | [8]; at 50.0 µM 68.5% | [9]; at 1.2 µM -8% | [9]; at 3.7 µM -1% | [9]; at 11.0 µM -6% | [9]; at 33.0 µM -7% | [9]; at 100.0 µM -14% | [10]; [17] 23% | [10]; [18] 57% | [10]; at 50.0 µM -5.3% | [11]; at 1.2 µM -2% | [11]; at 3.7 µM -2% | [11]; [17] 35% | [11]; at 11.0 µM -3% | [11]; at 33.0 µM -4% | [11]; at 50.0 µM 20.2% | [11]; at 100.0 µM 7% | [12]; at 1.2 µM -2% | [12]; at 3.7 µM 7% | [12]; at 11.0 µM -2% | [12]; at 33.0 µM -2% | [12]; at 100.0 µM 2% | [13]; at 1.2 µM -1% | [13]; at 3.7 µM -3% | [13]; at 11.0 µM -3% | [13]; at 33.0 µM -5% | [13]; at 100.0 µM 0% | [15]; [17] 35% | [15]; at 50.0 µM 69.2% | [16]; at 1.2 µM 0% | [16]; at 3.7 µM 3% | [16]; at 11.0 µM 4% | [16]; at 33.0 µM 6% | [16]; at 100.0 µM 45%
